Assay outcomes (PubChem BioAssay)
Compounds with a hit are over-represented: about 3% of the library has one in this group of screens.
Wnt bcat act – Wnt/beta-catenin pathway activators, primary screen, cell-based, plate reader, single point; AID 743398, 2014; hit rate 1.2% among 300,000; activation, % at 9.35 µM; Wnt/beta-catenin reporter cell assay, activator; in the data active means activation above about 30%, passing the limit was not always enough; inconclusive means no clear call, values can overlap the other calls
esBAF inh – Bmi1 luciferase reporter increase in mESCs, primary screen, esBAF inhibitor project, mouse ES cells, Bmi1 luciferase knock-in, single point. reporter increase, % at 12.5 µM. hit rate 2% among 350,000. 24 h; 100% = twice the neutral-well signal; in the data active means activation above about 40%; inconclusive means no clear call, values can overlap the other calls;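 further: a rise in the Bmi1 reporter signal indicates esBAF inhibition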
Statin myotox sup – suppressors of statin myotoxicity in C2C12 myotubes, primary screen, cell-based, single point, plate reader; C2C12 myotubes + simvastatin, ATP luminescence, 48 h; scaled: DMSO 0, geranylgeraniol control 100; rescue of ATP level, % at 7.49 µM; AID 602340, 2012; hit rate 0.78% among 330,000;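 active means mean ATP rescue above about 67%, or every replicate alone reaching that limit, limit read from the data, passing the limit was not always enough; inconclusive means no clear call, values can overlap the other calls; inactive means mean under the limit and some replicate under it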;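 further: myotubes were challenged with 10 µM simvastatin during compound exposure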
MITF TRPM1 HTS – activators of MITF-driven TRPM1 promoter reporter, primary screen, cell-based, SK-MEL-5, luciferase, single point; SK-MEL-5 TRPM1-promoter luciferase, 24 h; % of positive control, neutral wells = 0; activation, % at 12.5 µM; hit rate 0.75% among 300,000; AID 588334, 2011;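 active means mean activation of at least 80% with every replicate also reaching 80%; inconclusive means mean reaches 80% but some replicate falls short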
Of the large screens only hits and unclear results are named; the others gave an inactive call; ! = not active in a repeat.

CCOC(=O)c1c(CN2CCC(C)CC2)n(C)c2cc(Br)c(OC)cc12	Wnt bcat act 40 (no result: esBAF inh, Statin myotox sup)
O=C(c1cc(-c2ccc(O)cc2)on1)N1CCCCCC1	Wnt bcat act 40, MITF TRPM1 HTS 84
CN(C)CC(=O)Nc1ccc2c(c1)[C@@H]1C[C@H](CC(=O)NCCN3CCCCC3)O[C@H](CO)[C@@H]1O2	none (no result: Wnt bcat act, MITF TRPM1 HTS)
Cc1nc2ccc(NC(=O)c3ccc(Cl)s3)cc2s1	esBAF inh 79, MITF TRPM1 HTS 87
CN(C)CC(=O)Nc1ccc2c(c1)[C@@H]1C[C@@H](CC(=O)NCc3ccncc3)O[C@H](CO)[C@@H]1O2	none (no result: Wnt bcat act, MITF TRPM1 HTS)
CCN(C(=O)COC(=O)CCS(=O)(=O)c1ccccc1)c1c(N)n(Cc2ccccc2)c(=O)[nH]c1=O	Wnt bcat act 39 (no result: MITF TRPM1 HTS)
Nc1ccc(-c2nc3ccccc3s2)cn1	Wnt bcat act 38
O=C(N/N=C/c1ccc(Br)s1)Nc1ccccc1	esBAF inh 51
CC(=O)Nc1sc2c(c1-c1nc3ccccc3s1)CN(C(C)C)CC2	Wnt bcat act 58
O=C(c1ccco1)N1CC2(CC(c3ccc(Cl)cc3)=NO2)CN1Cc1ccc(Br)cc1 (stereo unspecified)	none (no result: MITF TRPM1 HTS)
COc1ccc(C2=NN(C(C#N)c3ccc(OC)c(OC)c3)C(c3ccccc3)C2)cc1 (stereo unspecified)	Wnt bcat act 61, esBAF inh 51
Cc1noc(C)c1S(=O)(=O)N(C)C[C@@H]1OCCCC[C@@H](C)Oc2ccc(NC(=O)C3CCCCC3)cc2C(=O)N([C@@H](C)CO)C[C@H]1C	none (no result: Wnt bcat act, MITF TRPM1 HTS)
CNC(=O)C[C@@H]1CC[C@H]2[C@H](COc3ccc(NC(=O)c4ccc(C(F)(F)F)cc4)cc3C(=O)N2C)O1	none (no result: Wnt bcat act, MITF TRPM1 HTS)
CCOc1ccc(NC(=O)NC2CC(=O)N(c3ccc(OC)cc3)C2)cc1 (stereo unspecified)	Wnt bcat act 42
COc1cc(Cl)ccc1OCc1cc(C(=O)N2C[C@H]3CC[C@H]2C3)no1	esBAF inh 63
O=C/C(=C\Nc1ccccn1)c1nc2ccccc2o1	none (no result: Wnt bcat act)
C[C@@H]1CCCCO[C@H](CN(C)C(=O)CCC(F)(F)F)[C@H](C)CN([C@@H](C)CO)C(=O)c2cc(NS(=O)(=O)c3cccs3)ccc2O1	none (no result: Wnt bcat act, Statin myotox sup, MITF TRPM1 HTS)
O=c1[nH]c2ccccc2cc1-c1nnn(-c2ccc(Cl)c(Cl)c2)n1	none
C/C(NC(=O)c1cccc(F)c1)=C1/C(=O)C[C@@H]2[C@H]1C2(C)C	esBAF inh 65, Statin myotox sup 128, MITF TRPM1 HTS 109 (no result: Wnt bcat act)
CCCNC(=O)C[C@H]1CC[C@@H]2[C@@H](COc3ccc(NC(=O)c4cccc(F)c4)cc3C(=O)N2C)O1	none (no result: Wnt bcat act, MITF TRPM1 HTS)
CCC(=O)Nc1cccc(NC(=O)c2ccc(Br)cc2)c1	none (no result: esBAF inh, Statin myotox sup)
O=C(NCCc1ccccc1)c1ccc(Cl)cc1[N+](=O)[O-]	esBAF inh 62
COc1ccc2nc(SCC(=O)c3ccco3)[nH]c2c1	Wnt bcat act 33, MITF TRPM1 HTS 95
C[C@H](O)C#Cc1cnc2c(c1)C(=O)N([C@H](C)CO)C[C@@H](C)[C@H](CN(C)C(=O)c1ccccc1)O2	none (no result: Wnt bcat act, MITF TRPM1 HTS)
O=C1c2ccccc2NC(c2ccc(Br)o2)N1O (stereo unspecified)	Wnt bcat act 44 (no result: MITF TRPM1 HTS)
NC(=O)c1ccsc1NC(=O)C1CCCN1S(=O)(=O)c1ccc(Cl)cc1 (stereo unspecified)	none
CN(C)S(=O)(=O)c1ccc(C(=O)Nc2nc3ccccc3[nH]2)cc1	esBAF inh 66
COc1cccc2sc(N3CCN(C(=O)c4cccs4)CC3)nc12	none (no result: esBAF inh, Statin myotox sup)
O=C(NCc1nnc(SCC(=O)N2CCCc3ccccc32)o1)c1c(F)cccc1Cl	Wnt bcat act 50
CO[C@H]1CN(C)C(=O)c2cc(NS(=O)(=O)c3ccc(C)cc3)ccc2OC[C@@H](C)NC[C@@H]1C	none (no result: Wnt bcat act, MITF TRPM1 HTS)
Cc1ccccc1-c1nc(C#N)c(N2CCC(C)CC2)o1	none
Cc1noc(C)c1NC(=O)Nc1ccc2c(c1)C(=O)N([C@H](C)CO)C[C@@H](C)[C@H](CN(C)Cc1ccc(Cl)c(Cl)c1)OCCCC[C@H](C)O2	none (no result: Wnt bcat act, Statin myotox sup, MITF TRPM1 HTS)
CCCCN(CC)S(=O)(=O)N1CCC(C(=O)NCCCN2CCOCC2)CC1	none (no result: esBAF inh, Statin myotox sup)
NC(=O)c1c(NC(=O)c2ccc(F)cc2Cl)sc2c1CCC2	esBAF inh 49
O=C(Nc1nc2ccc([N+](=O)[O-])cc2s1)c1ccco1	Wnt bcat act 52 (no result: esBAF inh, Statin myotox sup, MITF TRPM1 HTS)
O=C(c1cc(-c2ccc(Cl)cc2Cl)on1)N1CCCC1	none
COc1ccc(C(=O)Cc2ccccc2C(=O)O)cc1	none (no result: esBAF inh, Statin myotox sup)
COc1cccc(-c2nnc(SCc3nc4ccccc4s3)n2C)c1	none (no result: Wnt bcat act)
COc1ccc(C(=O)Cn2nnc(-c3cccs3)n2)cc1	Wnt bcat act 51 (no result: Statin myotox sup, MITF TRPM1 HTS)
COc1ccc(NC(=O)Nc2ccc3c(c2)[C@@H]2C[C@H](CC(=O)NCc4ccc(-c5ccccc5)cc4)O[C@@H](CO)[C@@H]2O3)cc1	none (no result: Wnt bcat act, MITF TRPM1 HTS)
O=C(C[C@@H]1C=C[C@H](NC(=O)Nc2ccc(C(F)(F)F)cc2)[C@@H](CO)O1)NCCN1CCCC1	none (no result: Wnt bcat act, MITF TRPM1 HTS)
CCN(C(=O)c1cc2c(=O)n3cccc(C)c3nc2s1)C1CCCCC1	esBAF inh 67
C[C@H](CO)N1C[C@H](C)[C@H](CN(C)C(=O)Nc2ccc(F)cc2)OCCCC[C@H](C)Oc2ccc(NC(=O)Cc3ccccc3)cc2C1=O	Statin myotox sup 107 (no result: Wnt bcat act, MITF TRPM1 HTS)
Cc1cc(C)nc(SCc2csc(-c3ccccc3)n2)n1	MITF TRPM1 HTS 113 (no result: Wnt bcat act, esBAF inh, Statin myotox sup)
COc1ccc(/C(N)=N/OC(=O)c2ccco2)cc1	none
C[C@H](CO)N1C[C@H](C)[C@@H](CN(C)C(=O)Nc2ccc(F)cc2)OCCCC[C@H](C)Oc2ccc(NC(=O)Nc3ccccc3)cc2C1=O	none (no result: Wnt bcat act, MITF TRPM1 HTS)
O=C(Nc1nc2ccc([N+](=O)[O-])cc2s1)c1c(F)cccc1F	none
O=C(CSc1nnc(CNc2ccc(F)cc2)n1Cc1ccccc1)N1CCOCC1	Statin myotox sup 102
CS(=O)(=O)N1CCN(c2ccc(NC(=O)c3ccc(Br)o3)cc2)CC1	Wnt bcat act 57, MITF TRPM1 HTS inconclusive
C[C@H](CO)N1C[C@H](C)[C@H](CN(C)S(=O)(=O)c2ccc(F)cc2)Oc2c(NS(=O)(=O)c3ccccc3)cccc2C1=O	none (no result: Wnt bcat act, MITF TRPM1 HTS)
O=c1oc(-c2cccs2)nc2sc3c(c12)CCCC3	none
